The list is not random: actives were taken first. Their share in the collection is about 3%.
TRb SRC2 PPI: qHTS for Inhibitors of the Interaction of Thyroid Hormone Receptor and Steroid Receptor Coregulator 2 | 280,000 compounds, 0.065% hits | Potency, µM (series often up to 106 µM), without a hit: at the highest dose activity change, negative = inhibition, usual class: inhibitors | TRbeta-SRC2 peptide binding, fluorescence polarization; receptor liganded with 1 µM T3;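 further: plate controls were bound peptide for no effect and peptide without receptor for full effect; nearly all actives have a fitted effect of over 50% in size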
Target sequence (P10828 whole entry, looked up): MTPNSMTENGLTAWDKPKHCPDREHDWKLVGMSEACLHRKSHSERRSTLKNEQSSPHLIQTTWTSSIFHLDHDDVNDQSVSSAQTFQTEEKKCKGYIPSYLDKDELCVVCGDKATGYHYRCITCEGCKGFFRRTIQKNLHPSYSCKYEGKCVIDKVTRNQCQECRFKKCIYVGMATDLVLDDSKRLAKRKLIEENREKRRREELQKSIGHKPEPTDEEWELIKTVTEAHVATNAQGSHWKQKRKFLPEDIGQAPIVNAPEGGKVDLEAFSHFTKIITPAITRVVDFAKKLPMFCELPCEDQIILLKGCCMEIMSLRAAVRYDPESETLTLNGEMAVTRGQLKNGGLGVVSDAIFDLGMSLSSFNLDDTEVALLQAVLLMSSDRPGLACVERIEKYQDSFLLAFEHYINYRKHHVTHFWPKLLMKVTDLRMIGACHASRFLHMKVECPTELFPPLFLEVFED
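Decrease in fluorescence polarization of 20 nM Texas Red SRC2 coactivator peptide flagged inhibition of its binding to 0.6 uM TRb LBD; 1 uM T3 included, incubation 5 hr, ex 555/em 632 nm.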
Tau fibril ThT: qHTS for Inhibitors of Tau Fibril Formation, Thioflavin T Binding; Microtubule-associated protein tau (Homo sapiens), P10636; recombinant tau K18 P301L, heparin-induced fibrillization, ThT fluorescence; Potency, µM (doses to about 57.4 µM), for the others: at the top dose activity, negative = inhibition, actives largely listed as inhibitors; 270,000 compounds, 2.1% hits; further: nearly all actives have a fitted effect of over 55% in size
Target sequence (P10636 561-689 P618L limits assumed): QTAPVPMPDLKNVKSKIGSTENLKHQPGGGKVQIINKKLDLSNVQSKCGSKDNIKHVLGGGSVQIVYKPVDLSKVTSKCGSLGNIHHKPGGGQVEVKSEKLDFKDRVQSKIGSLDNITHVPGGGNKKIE
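K18 P301L tau (15 uM + 0.24 uM Alexa 594-tagged), heparin 20 uM, NaOAc pH 7, 6 h 37 C; ThT 30 uM, 1 h RT, ex 450/em 510 nm.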
Tau fluor cs: Counterscreen qHTS for Inhibitors of Tau Fibril Formation, Fluorescence Polarization | tau K18 P301L Alexa594 fluorescence, heparin fibrillization | Potency, µM (series often up to 57.7 µM), inactives show top-dose activity change, negative = decrease | 280,000 compounds, 0.93% hits; further: nearly all actives have a fitted effect of over 55% in size
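Human tau K18 P301L (15 uM unlabeled, 0.24 uM Alexa 594-labeled) in 100 mM sodium acetate pH 7 with 20 uM heparin, 6 hr at 37 C. ThT 30 uM added, 1 hr ambient; Alexa 594 FP and total fluorescence read at 555/632 nm.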
Tau fibril FP: qHTS for Inhibitors of Tau Fibril Formation, Fluorescence Polarization | Microtubule-associated protein tau (Homo sapiens), P10636 | K18 P301L tau heparin fibrillization, Alexa594 FP, 6 h | Potency, µM (titrated, usually from 57.7 µM), without a hit: at the highest dose activity, negative = inhibition, hits mostly inhibitors | 280,000 compounds, 0.39% hits; further: nearly all actives have a fitted effect of over 55% in size
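K18 P301L tau (15 uM unlabeled/0.24 uM Alexa 594-labeled, final) + compound + heparin 20 uM final; 100 mM NaOAc pH 7; 6 hr 37 C; ThT 30 uM final added, 1 hr RT; FP ex 555/em 632 nm.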
TR SRC2 fluor cs: Total Fluorescence Counterscreen for Inhibitors of the Interaction of Thyroid Hormone Receptor and Steroid Receptor Coregulator 2; TRb/SRC2 Texas Red total fluorescence interference; Potency, µM (series often up to 106 µM), inactives show at the top dose fluorescence change, negative = quenching; 280,000 compounds, 0.29% hits; AID 1479, 2009; active means well fitted curve in either direction with a large enough effect; inconclusive means small, poorly fitted or top-dose-only effect
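Human TRβ ligand-binding domain (0.6 uM) and Texas Red SRC2 peptide (20 nM) in Tris buffer with 1 uM T3 and 5% DMSO were incubated with pinned compound for 5 hr at ambient temperature. Total fluorescence was computed as S + 2P (555/632 nm).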
* marks the source's active call; other numbers are inactive results; u = inconclusive; x = no result given; ! = a repeat was not active; [ ] = dose if it differs, or a comment. Unless noted, the call rests on the fitted dose curve; in most records, active means well fitted curve in the direction sought with a large enough effect; inconclusive means small, poorly fitted or top-dose-only effect, or another doubt; inactive means no such curve, though single readings can be large; an effect the other way counts as inactive or inconclusive. Unless noted, on the % scale 0 is the no-effect control and ±100 the full control effect; potency means the concentration at half of the fitted maximal effect.

SMILES	TRb SRC2 PPI	Tau fibril ThT	Tau fluor cs	Tau fibril FP	TR SRC2 fluor cs
CC/C=C\C/C=C\C/C=C\CCCCCCCC(=O)O	-4.3%	28.2µM*!	-15.4%	u	1.6%
COc1ccc(N=Cc2c(O)ccc3ccccc23)cc1	7.5%	8.91µM*	u	-7.4%	-6.5%
CC(/C=C1\SC(=O)N(CC(=O)Nc2cccc(O)c2)C1=O)=C\c1ccccc1	1.7%	-27.0%	6.31µM*[quencher]	15.8µM*	1.1%
c1ccc(NC2=Nc3cccc4cccc2c34)cc1	-3.9%	u	u	13.4%	-2.4%
C=CC(=O)N1C(=O)c2ccccc2S1(=O)=O	2.3%	-1.3%	1.4%	8.0%	-0.3%
Cc1cccc(C)c1-n1c(C)cc(/C=N\Nc2ccc([N+](=O)[O-])cn2)c1C	-26.6%	5.01µM*	u	u	0.3%
Cc1cc2c(NC(=O)CCCC(=O)O)cccc2nn1	-3.5%	x	-2.6%	-1.7%	-3.7%
O=C(/C=C/c1ccco1)N1CCN(c2ccccc2)CC1	0.6%	-13.0%	8.2%	0.5%	0.4%
O=C(/C=C/c1ccc([N+](=O)[O-])cc1)Nc1ncc([N+](=O)[O-])s1	2.8%	3.55µM*	u	10.5%	-1.9%
COc1ccc(-c2cc(-c3ccccc3)nc(SCC(=O)Nc3nccs3)c2C#N)cc1	4.5%	-1.0%	-26.6%	u	0.6%
COc1ccccc1CNc1ccc(C(=O)O)cc1	-1.7%	-3.2%	2.7%	11.2%	0.7%
COc1cc(/C=C(\C#N)C(=O)c2c[nH]c3ccccc23)cc(OC)c1O	9.4%	15.8µM*	-8.0%	8.7%	-1.5%
Oc1cc2c(cc1C(c1ccc(Br)cc1)N1CCCC1)OCO2 (stereo unspecified)	10.0%	22.4µM*	u	-10.0%	-4.6%
O=C1CC(Nc2ccc(N3CCOCC3)cc2)C(=O)N1c1ccccc1 (stereo unspecified)	-5.7%	15.8µM*	-18.7%	-5.4%	3.4%
CN(C)S(=O)(=O)c1cccc(C(=O)Nc2cc(Cl)cc(Cl)c2)c1	4.8%	-13.5%	u	u	-3.9%
Cc1cc(-c2csc(N)n2)c(C)n1C	-15.8%	31.6µM*	u	u	8.4%
c1ccc2cc3ccccc3cc2c1	-1.8%[201 µM]	x	x	x	-5.4%[201 µM]
CCn1c(C)cc(C=C2C(=O)c3ccccc3C2=O)c1C	2.1%	14.1µM*	-25.4%	7.2%	-6.4%
CCCCCCc1ccc(N)cc1	-8.1%[201 µM]	x	x	x	0.8%[201 µM]
CCOc1ccc(-n2c(=O)c3c4c(sc3n(Cc3cccc(C)c3)c2=O)CCCC4)cc1	-1.7%	-4.6%	-10.1%	-4.7%	-1.1%
CC1(C)CC(=O)C2=C(C1)c1c(ccc3ccccc13)NC2c1cc([N+](=O)[O-])cc([N+](=O)[O-])c1O (stereo unspecified)	-8.8%	11.2µM*	u	u	1.4%
COc1ccc2c(c1)C(=NO)c1cc(OC)ccc1-2	-8.9%	0.708µM*	u	-0.3%	-3.1%
O=C1C=C(Nc2ccc(O)cc2)C(=O)c2ccccc21	0.9%	12.6µM*	15.8µM*[quencher]	u	-3.4%
COc1cccc(-n2cc(C(=O)Nc3cc(OC)c(OC)c(OC)c3)c3ccccc3c2=O)c1	8.1%	-5.2%	-7.5%	-3.9%	8.8%
CCc1cc(-c2nc(N)ncc2-c2ccc(Br)cc2)c(O)cc1OC	1.6%	u	12.6µM*[quencher]	-2.8%	-2.1%
SMILES	TRb SRC2 PPI	Tau fibril ThT	Tau fluor cs	Tau fibril FP	TR SRC2 fluor cs
COc1ccc2nc(-c3cccc(N)c3)[nH]c2c1	7.1%	8.9%	2.5%	-2.1%	-2.2%
COc1cccc(C(c2c(O)nc(SC)n(C)c2=O)c2c(O)nc(SC)n(C)c2=O)c1	0.1%	12.6µM*	-17.4%	u	0.3%
O=C(Nc1ccc(C(O)(C(F)(F)F)C(F)(F)F)cc1)c1ccc(Cl)c([N+](=O)[O-])c1	-11.9%	u	12.6µM*[quencher]	-14.3%	-3.4%
CC1(OC(=O)c2ccc(Cl)nc2)C(=O)C=c2cc(-c3ccsc3)ncc2=C1OC(=O)C1CCCC1 (stereo unspecified)	-3.2%[11.2 µM]	4.0%[11.5 µM]	0.5%[11.6 µM]	-5.6%[11.6 µM]	-0.5%[11.2 µM]
COc1cc(/C=N/NC(=O)c2cc(-c3ccco3)nc3ccccc23)cc(OC)c1O	-2.3%	u	u	10.8%	-6.3%
COc1ccc2c(c1)C(=NNC(=O)c1ccccn1)c1cc(OC)ccc1-2	-27.0%	u	-10.2%	-8.3%	1.2%
C=C1CCC2C(CC2(C)C)C(=C)CC/C1=N/O (stereo unspecified)	0.6%	1.1%	0.4%	3.3%	-3.6%
O=C(O)c1ccc(N/N=C/C(Br)=C/c2ccccc2)cc1	-0.6%	14.1µM*	u	7.5%	-5.1%
O=C(O)c1ccccc1NCc1ccco1	-3.5%	0.8%	8.7%	0.0%	2.9%
CCN(CC)c1ccc(N=Cc2ccc([N+](=O)[O-])o2)cc1	u	10µM*	u	11.2µM*	6.1%
COc1ccccc1NC(=O)c1c(NCc2sccc2C)sc2c1CCCCC2	2.3%	u	-19.3%	0.5%	-2.1%
COc1ccc(N=Nc2nc3ccc(Br)cc3n2C)cc1	4.6%	1.58µM*	-21.8%	3.5%	0.6%
O=C(Nc1cccc(-c2csc(Nc3ccc(Cl)cc3)n2)c1)c1cccc(C(F)(F)F)c1	-2.1%	12.6µM*	7.94µM*[quencher]	-3.1%	-2.5%
O=C(CSc1nc(Nc2ccccc2)c2ccccc2n1)c1ccc(Cl)cc1	-1.8%	7.4%	3.3%	2.9%	-2.8%
Cc1ccc(S(=O)(=O)N(C(=O)c2ccncc2)c2ccc(OC(=O)c3ccncc3)c3ccccc23)c(C)c1	0.8%	14.1µM*	u	u	3.7%
Cc1nn(-c2cccc(Cl)c2)c2c1C(c1ccncc1)C(C#N)=C(N)O2 (stereo unspecified)	-9.7%	u	u	-3.6%	-5.0%
Cc1cc2oc(C(=O)Nc3sc4c(c3C(=O)NCc3ccccc3)CCCC4)cc(=O)c2cc1C	3.6%	-15.0%	-13.1%	-3.5%	-19.2%
CCOC(=O)C1=C(CN2CCN(c3ccc(Cl)cc3)CC2)NC(=O)NC1c1ccc(OC)cc1 (stereo unspecified)	1.0%	-14.0%	-5.9%	-2.9%	-11.2%
CCOc1c(OC(C)=O)ccc(/C=C/c2ccc3cccc(OC)c3n2)c1[N+](=O)[O-]	-5.3%	5.62µM*	u	u	-12.7%

Assay outcomes deposited in PubChem by National Center for Advancing Translational Sciences (NCATS).
